Three compounds from PubChem BioAssay (EPA / NIEHS) can be followed below.

What is called AC50 is the midpoint of the concentration-response curve, whichever way the signal moves.

Calls of active or inactive are those of the source. Rule for the calls: active = hit-call score of the fitted dose curve at least 0.9, where 1 is the maximum; inactive = score below 0.9.

Common to all, as to conditions: mRNA level, 48 h; actives raise or lower the signal
Read-out in experiment [1]: DNA damage-inducible transcript 3 (DDIT3), DDIT3 (gene 1649)
Description: LTEA_HepaRG_DDIT3: Life Technologies and Expression Analysis (LTEA) Assay for DNA damage-inducible transcript 3 (DDIT3) using HepaRG (AID 2283488). In a few lines: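 qRT-PCR readout (Fluidigm TaqMan), housekeeping-normalized to ACTB, GAPDH, POLR2A. HepaRG cells, 48 h exposure, 8-point half-log series from 100 uM in 0.5% DMSO, duplicates. Gain or loss of signal fitted against DMSO baseline.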

Read-out in experiment [2]: Pro-epidermal growth factor (Homo sapiens) (UniProt P01133)
Kind of experiment: LTEA_HepaRG_EGF: Life Technologies and Expression Analysis (LTEA) Assay for Epidermal growth factor (EGF) using HepaRG (AID 2283489). The method, boiled down: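 HepaRG cells (~100,000/well, 48 h pre-culture) exposed in duplicate for 48 h in serum-free induction medium to 8 half-log concentrations up to 100 uM in 0.5% DMSO. EGF mRNA by qRT-PCR, normalized to ACTB/GAPDH/POLR2A; bidirectional fit versus DMSO.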

Read-out in experiment [3]: Early growth response protein 1 (EGR1) transcription factor, EGR1 (gene 1958)
Description: LTEA_HepaRG_EGR1: Life Technologies and Expression Analysis (LTEA) Assay for Early growth response protein 1 (EGR1) transcription factor using HepaRG (AID 2283490). The method, boiled down: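 EGR1 transcript levels quantified by qRT-PCR (Fluidigm arrays) against three housekeeping genes after 48 h chemical exposure of HepaRG cells. Eight-point half-log series topping at 100 uM, 0.5% DMSO vehicle, analyzed for gain or loss.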

Read-out in experiment [4]: Ezrin (EZR), EZR (gene 7430)
Kind of experiment: LTEA_HepaRG_EZR: Life Technologies and Expression Analysis (LTEA) Assay for Ezrin (EZR) using HepaRG (AID 2283491). The method, boiled down:
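Gain or loss of EZR mRNA is scored relative to 0.5% DMSO in human HepaRG cultures treated 48 h with test chemicals in duplicate, eight half-log concentrations from 100 uM.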

Read-out in another experiment: CYP3A5 (gene 1577)
Description: LTEA_HepaRG_CYP3A5: Life Technologies and Expression Analysis (LTEA) Assay for CYP3A5 using HepaRG (AID 2283493). In a few lines: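 qRT-PCR read-out: CYP3A5 transcript in HepaRG lysates, housekeeping-normalized (ACTB/GAPDH/POLR2A), fitted bidirectionally against 0.5% DMSO baseline. Exposure 48 h, eight half-log concentrations up to 100 uM, duplicates.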

Read-out in experiment [5]: Fatty Acid-Binding Protein 1 (FABP1), FABP1 (gene 2168)
Description: LTEA_HepaRG_FABP1: Life Technologies and Expression Analysis (LTEA) Assay for Fatty Acid-Binding Protein 1 (FABP1) using HepaRG (AID 2283494). The method, boiled down: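 FABP1 expression by TaqMan qRT-PCR, normalised to three housekeeping genes, in HepaRG cells after 48 h chemical treatment. Eight-point half-log series topping at 100 uM in 0.5% DMSO, duplicates; gain or loss fitted relative to vehicle.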

Read-out in experiment [6]: Cytochrome P450 4A22 (Homo sapiens) (UniProt Q5TCH4)
Description: LTEA_HepaRG_CYP4A22: Life Technologies and Expression Analysis (LTEA) Assay for Cytochrome P450 4A22 (CYP4A22) using HepaRG (AID 2283495). In a few lines: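 Differentiated HepaRG cells in serum-free induction medium exposed 48 h in duplicate to eight half-log concentrations up to 100 uM in 0.5% DMSO. CYP4A22 mRNA quantified by TaqMan qRT-PCR, normalized to ACTB, GAPDH and POLR2A; bidirectional fit versus DMSO.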

Read-out in experiment [7]: Cytochrome P450 7A1 (Homo sapiens) (UniProt P22680)
Kind of experiment: LTEA_HepaRG_CYP7A1: Life Technologies and Expression Analysis (LTEA) Assay for Cytochrome P450 7A1 (CYP7A1) using HepaRG (AID 2283496). In a few lines: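 Using 0.5% DMSO as vehicle and baseline, chemicals were tested in duplicate over an 8-point range from 100 uM on HepaRG cells for 48 h; qRT-PCR signals were normalised to ACTB, GAPDH and POLR2A.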

Read-out in experiment [8]: Glutathione S-Transferase (GSTA2), GSTA2 (gene 2939)
Description: LTEA_HepaRG_GSTA2: Life Technologies and Expression Analysis (LTEA) Assay for Glutathione S-Transferase (GSTA2) using HepaRG (AID 2283497). In a few lines: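 GSTA2 transcript levels came from Fluidigm TaqMan qRT-PCR normalized to three housekeeping genes, fitted in both directions against DMSO. HepaRG cultures received chemicals for 48 h in serum-free induction medium (0.5% DMSO), 8 half-log concentrations up to 100 uM, duplicate.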

Read-out in experiment [9]: Glutamate-cysteine ligase catalytic (GCLC), GCLC (gene 2729)
Kind of experiment: LTEA_HepaRG_GCLC: Life Technologies and Expression Analysis (LTEA) Assay for Glutamate-cysteine ligase catalytic (GCLC) using HepaRG (AID 2283498). In a few lines:
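Expression by TaqMan qRT-PCR, normalized to three housekeeping genes (ACTB, GAPDH, POLR2A), with up- or down-regulation fitted against DMSO. HepaRG cells dosed in duplicate for 48 h with 8 half-log concentrations up to 100 uM, vehicle 0.5% DMSO.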

Read-out in experiment [10]: growth arrest and DNA damage 45 (GADD45G), GADD45G (gene 10912)
Kind of experiment: LTEA_HepaRG_GADD45G: Life Technologies and Expression Analysis (LTEA) Assay for growth arrest and DNA damage 45 (GADD45G) using HepaRG (AID 2283499). The method, boiled down: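 Differentiated human HepaRG cells, 48 h post-plating, exposed 48 h in serum-free induction medium to 8 half-log concentrations (top 100 uM, 0.5% DMSO) in duplicate. GADD45G mRNA measured by Fluidigm TaqMan qRT-PCR, normalized to ACTB, GAPDH, POLR2A; bidirectional fit versus DMSO.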

Read-out in experiment [11]: Glutamate-cysteine ligase regulatory (GCLM), GCLM (gene 2730)
Kind of experiment: LTEA_HepaRG_GCLM: Life Technologies and Expression Analysis (LTEA) Assay for Glutamate-cysteine ligase regulatory (GCLM) using HepaRG (AID 2283500). The method, boiled down: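 HepaRG, 48 h dosing, 100 uM top, half-log x8, 0.5% DMSO vehicle. Readout: GCLM mRNA by TaqMan qRT-PCR, housekeeping-normalized (ACTB/GAPDH/POLR2A). Curves fit bidirectionally vs DMSO baseline.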

Read-out in experiment [12]: Glutathione S-transferase M3 (GSTM3), GSTM3 (gene 2947)
Kind of experiment: LTEA_HepaRG_GSTM3: Life Technologies and Expression Analysis (LTEA) Assay for Glutathione S-transferase M3 (GSTM3) using HepaRG (AID 2283501). In a few lines:
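Differentiated human HepaRG cells were exposed in duplicate for 48 h in serum-free induction medium, 8 points from 100 uM top in half-log steps, 0.5% DMSO. GSTM3 mRNA was measured by TaqMan qRT-PCR, normalized to ACTB, GAPDH and POLR2A; bidirectional fit versus DMSO.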

Read-out in experiment [13]: Heat shock 70 kDa protein 1 (HSPA1A), gene 3303
Kind of experiment: LTEA_HepaRG_HSPA1A: Life Technologies and Expression Analysis (LTEA) Assay for Heat shock 70 kDa protein 1 (HSPA1A) using HepaRG (AID 2283502). The method, boiled down:
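HepaRG, 48 h exposure, 8-pt half-log CRC from 100 uM in 0.5% DMSO, duplicates. Readout: TaqMan qRT-PCR of HSPA1A mRNA, housekeeping-normalized (ACTB/GAPDH/POLR2A). Bidirectional fit vs 0.5% DMSO baseline.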

Read-out in experiment [14]: Hypoxia-inducible factor 1-alpha (Homo sapiens) (UniProt Q16665)
Description: LTEA_HepaRG_HIF1A: Life Technologies and Expression Analysis (LTEA) Assay for Hypoxia-inducible factor 1 (HIF1A) Trancription factor using HepaRG (AID 2283503). In a few lines:
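Gain- or loss-of-signal HIF1A mRNA changes are fitted against a DMSO baseline. HepaRG cultures receive eight concentrations, highest 100 uM, for 48 h in serum-free induction medium with 0.5% DMSO.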

Read-out in experiment [15]: 3-Hydroxy-3-Methylglutaryl-CoA Synthase 2 (HMGCS2), HMGCS2 (gene 3158)
Kind of experiment: LTEA_HepaRG_HMGCS2: Life Technologies and Expression Analysis (LTEA) Assay for 3-Hydroxy-3-Methylglutaryl-CoA Synthase 2 (HMGCS2) using HepaRG (AID 2283504). The method, boiled down: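 Human HepaRG cells in serum-free induction medium were exposed in duplicate for 48 h to 8-point half-log series from 100 uM top in 0.5% DMSO. HMGCS2 mRNA measured by TaqMan qRT-PCR, normalised to ACTB, GAPDH, POLR2A; bidirectional fit versus DMSO.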

Read-out in a further experiment: HGF (gene 3082)
Kind of experiment: LTEA_HepaRG_HGF: Life Technologies and Expression Analysis (LTEA) Assay for Hepatocyte Growth Facto (HGF) using HepaRG (AID 2283505). The method, boiled down: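 Differentiated HepaRG cells in serum-free induction medium exposed 48 h in duplicate, 8 half-log concentrations from 100 uM in 0.5% DMSO. HGF mRNA by qRT-PCR, normalised to ACTB, GAPDH, POLR2A; bidirectional fitting.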

Read-out in experiment [16]: Intercellular Adhesion Molecule 1 (ICAM1), ICAM1 (gene 3383)
Kind of experiment: LTEA_HepaRG_ICAM1: Life Technologies and Expression Analysis (LTEA) Assay for Intercellular Adhesion Molecule 1 (ICAM1) using HepaRG (AID 2283507). The method, boiled down:
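Differentiated human HepaRG cells in serum-free induction medium exposed 48 h in duplicate to 8 half-log concentrations (top 100 uM, 0.5% DMSO). ICAM1 mRNA quantified by TaqMan qRT-PCR, normalized to ACTB, GAPDH and POLR2A; bidirectional fitting versus DMSO.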

Read-out in experiment [17]: Cytochrome P450 3A7 (Homo sapiens) (UniProt P24462)
Description: LTEA_HepaRG_CYP3A7: Life Technologies and Expression Analysis (LTEA) Assay for CYP3A7 using HepaRG (AID 2283492). In a few lines:
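Differentiated HepaRG cells in serum-free induction medium exposed 48 h in duplicate to 8-point half-log series from 100 uM top in 0.5% DMSO. CYP3A7 mRNA by qRT-PCR, normalized to ACTB/GAPDH/POLR2A, bidirectional fit versus DMSO.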

Hypoxia-inducible factor 1-alpha (Homo sapiens), sequence (Q16665 whole entry, looked up): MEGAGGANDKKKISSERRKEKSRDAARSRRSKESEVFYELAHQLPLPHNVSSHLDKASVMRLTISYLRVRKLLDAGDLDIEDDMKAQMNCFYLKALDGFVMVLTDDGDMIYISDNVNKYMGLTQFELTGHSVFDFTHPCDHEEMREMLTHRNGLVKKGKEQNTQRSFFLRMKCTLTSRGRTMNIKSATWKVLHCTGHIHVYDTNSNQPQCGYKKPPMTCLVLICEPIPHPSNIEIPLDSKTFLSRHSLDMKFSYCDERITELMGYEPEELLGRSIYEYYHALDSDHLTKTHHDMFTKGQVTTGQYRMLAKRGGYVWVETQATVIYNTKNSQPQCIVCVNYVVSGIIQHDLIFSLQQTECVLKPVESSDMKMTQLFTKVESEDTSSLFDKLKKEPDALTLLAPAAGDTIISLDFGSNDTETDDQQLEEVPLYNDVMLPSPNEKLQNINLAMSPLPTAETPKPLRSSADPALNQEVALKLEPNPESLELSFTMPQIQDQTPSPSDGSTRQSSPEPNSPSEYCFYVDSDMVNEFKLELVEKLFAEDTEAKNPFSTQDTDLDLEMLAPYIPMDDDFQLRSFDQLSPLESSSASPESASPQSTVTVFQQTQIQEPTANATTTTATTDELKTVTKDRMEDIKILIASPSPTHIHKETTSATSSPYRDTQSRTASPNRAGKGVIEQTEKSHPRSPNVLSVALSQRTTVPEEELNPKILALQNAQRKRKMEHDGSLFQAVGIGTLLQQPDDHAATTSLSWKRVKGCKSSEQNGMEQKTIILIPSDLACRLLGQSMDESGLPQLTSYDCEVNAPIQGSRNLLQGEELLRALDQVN
Cytochrome P450 3A7 (Homo sapiens), sequence (P24462 whole entry, looked up): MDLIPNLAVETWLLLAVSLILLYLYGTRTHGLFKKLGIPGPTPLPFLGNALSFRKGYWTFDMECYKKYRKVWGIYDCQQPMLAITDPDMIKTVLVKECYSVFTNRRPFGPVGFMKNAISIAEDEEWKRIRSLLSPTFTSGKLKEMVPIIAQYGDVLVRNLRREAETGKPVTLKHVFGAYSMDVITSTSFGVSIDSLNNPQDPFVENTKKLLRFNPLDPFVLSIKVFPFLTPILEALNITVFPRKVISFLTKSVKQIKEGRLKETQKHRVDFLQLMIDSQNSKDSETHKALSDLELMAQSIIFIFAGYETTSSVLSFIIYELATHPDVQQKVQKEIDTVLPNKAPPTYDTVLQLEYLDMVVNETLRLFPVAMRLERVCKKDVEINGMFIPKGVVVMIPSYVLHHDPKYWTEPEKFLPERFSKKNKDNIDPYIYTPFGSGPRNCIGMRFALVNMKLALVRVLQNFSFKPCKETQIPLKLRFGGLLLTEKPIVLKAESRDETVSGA

Turning to `CC[C@H](C)[C@H]1O[C@]2(C=C[C@@H]1C)C[C@@H]1C[C@@H](C/C=C(\C)[C@@H](O[C@H]3C[C@H](OC)[C@@H](O[C@H]4C[C@H](OC)[C@@H](NC)[C@H](C)O4)[C@H](C)O3)[C@@H](C)/C=C/C=C3\CO[C@@H]4[C@H](O)C(C)=C[C@@H](C(=O)O1)[C@]34O)O2`, the half-maximal activity concentration (AC50) was 13.1 µM (active) in experiment [1]; 81.5 µM (active) in experiment [2]; 29 µM (active) in [3]; 79.5 µM (active) in [4]; 22.7 µM (active) in the experiment with CYP3A5 (gene 1577); 14.6 µM (active) in experiment [5]. Moreover, the AC50 in [6] was 7.23 µM (active); in experiment [8], 23.3 µM (active); in experiment [9], 50 µM (active); in experiment [10] it was 2.78 µM (active); in experiment [13] it was 20.4 µM (active); in [14], 74.3 µM (active). Further, the figures for the AC50 in [15] and in [16] were 12.5 µM (active) and 28.9 µM (active), respectively. Besides, the outcome (in experiment [7]; in [11]; in experiment [12]; with HGF (gene 3082)) was inactive.
`CC1=NNC(=O)N(/N=C/c2cccnc2)C1`: the result (in experiment [1]; in experiment [2]; in experiment [3]; in [4]; in experiment [17]; with CYP3A5 (gene 1577)) was inactive. Further, the compound was classed as inactive in experiment [5], in experiment [6], in [7], in experiment [8], in experiment [9] and in experiment [10]. Further, the compound was classed as inactive (in [12]; in experiment [13]; in [14]; in experiment [15]; with HGF (gene 3082); in [16]).
In the case of `CCc1cccc(C)c1N(C(=O)CCl)C(C)COC` (configuration not stated), the outcome (in experiment [1]; in experiment [2]; in experiment [3]; in experiment [4]; in experiment [17]; with CYP3A5 (gene 1577)) was inactive. For the same compound, the compound was classed as inactive in experiment [6], in experiment [9], in [10], in experiment [13], in [14] and in experiment [15]. Further, the compound was called inactive (with HGF (gene 3082); in experiment [16]). Also, the AC50 in experiment [5] is 37.9 µM (active); in experiment [8] it was 18 µM (active).
